In PubChem BioAssay (EPA / NIEHS):
Activity calls are given as the source filed them. How the source made its calls: active means hit-call score of the fitted dose curve at least 0.9, where 1 is the maximum; inactive means score below 0.9.

How the values were obtained:
[1] = read-out: TIMP metallopeptidase inhibitor 1 (TIMP1), TIMP1 (gene 7076); assay: BSK_hDFCGF_TIMP1: BioMAP Diversity Plus: hDFCGF Assay for TIMP metallopeptidase inhibitor 1 (TIMP1) Biomarker Activity (AID 2283062); details: primary human foreskin fibroblasts; actives raise or lower the signal
Method in brief: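 ELISA readout of TIMP-1 from human dermal foreskin fibroblast cultures 24 h post-dosing. Curves were fitted in both directions against DMSO baseline, with SRB total-protein staining in parallel cultures as a cytotoxicity check.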

[2] = read-out: Monokine induced gamma interferon (MIG), CXCL9 (gene 4283); assay: BSK_hDFCGF_MIG: BioMAP Diversity Plus: hDFCGF Assay for Monokine induced gamma interferon (MIG) Biomarker Activity (AID 2283063); details: primary human foreskin fibroblasts; actives raise or lower the signal
Method in brief: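 Fibroblasts (human foreskin, primary) dosed, 24 h, MIG by ELISA; fit bidirectional vs DMSO.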

[3] = read-out: Matrix Metallopeptidase 1 (MMP1), MMP1 (gene 4312); assay: BSK_hDFCGF_MMP1: BioMAP Diversity Plus: hDFCGF Assay for Matrix Metallopeptidase 1 (MMP1) Biomarker Activity (AID 2283064); details: primary human foreskin fibroblasts; actives raise or lower the signal
Method in brief: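 Human foreskin fibroblasts exposed to chemical for 24 h; MMP1 detected by ELISA, with DMSO as baseline for bidirectional fitting.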

[4] = read-out: Vascular cell adhesion molecule 1 (VCAM1), VCAM1 (gene 7412); assay: BSK_hDFCGF_VCAM1: BioMAP Diversity Plus: hDFCGF Assay for Vascular cell adhesion molecule 1 (VCAM1) Biomarker Activity (AID 2283065); details: primary human foreskin fibroblasts; actives raise or lower the signal;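 on AC50: VCAM-1 protein level quantified by ELISA after 24 h chemical exposure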
Method in brief: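 ELISA read-out of VCAM-1 on human skin fibroblasts, 24 h post-dose; gain or loss of signal fitted bidirectionally against DMSO baseline.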

[5] = read-out: Plasminogen activator inhibitor-1 (PAI1), SERPINE1 (gene 5054); assay: BSK_hDFCGF_PAI1: BioMAP Diversity Plus: hDFCGF Assay for Plasminogen activator inhibitor-1 (PAI1) Biomarker Activity (AID 2283066); details: primary human foreskin fibroblasts; actives raise or lower the signal
Method in brief: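 Fibroblasts from human foreskin were treated with test chemical. After 24 h, PAI-1 was measured by ELISA. Activity was fitted in both directions relative to DMSO.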

[6] = read-out: Intercellular Adhesion Molecule 1 (ICAM1), ICAM1 (gene 3383); assay: BSK_KF3CT_ICAM1: BioMAP Diversity Plus: KF3CT Assay for Intercellular Adhesion Molecule 1 (ICAM1) Biomarker Activity (AID 2283067); details: primary human keratinocytes with fibroblasts; actives raise or lower the signal
Method in brief: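 ELISA readout of ICAM-1; KF3CT human skin co-culture (keratinocytes + foreskin fibroblasts), 24 h post-dose; gain/loss fit vs DMSO baseline.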

[7] = read-out: Interferon-gamma inducible Protein 10 (IP10), CXCL10 (gene 3627); assay: BSK_KF3CT_IP10: BioMAP Diversity Plus: KF3CT Assay for Interferon-gamma inducible Protein 10 (IP10) Biomarker Activity (AID 2283068); details: primary human keratinocytes with fibroblasts; actives raise or lower the signal
Method in brief: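 KF3CT co-culture (keratinocytes + foreskin fibroblasts), 24 h compound, IP-10 by ELISA; bidirectional fit vs DMSO baseline.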

[8] = BSK_KF3CT_SRB: Viability Assessment in the BioMAP Diversity Plus: KF3CT Assay (AID 2283069); details: primary human keratinocytes with fibroblasts;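 further: read 24 h after compound addition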
Method in brief: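 Overt cytotoxicity is assessed as total protein by sulforhodamine B staining in parallel human skin co-cultures at 24 h after dosing. DMSO serves as negative control and baseline.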

[9] = read-out: Interleukin-1 alpha (IL1a), IL1A (gene 3552); assay: BSK_KF3CT_IL1a: BioMAP Diversity Plus: KF3CT Assay for Interleukin-1 alpha (IL1a) Biomarker Activity (AID 2283070); details: primary human keratinocytes with fibroblasts; actives raise or lower the signal
Method in brief: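 Readout is IL-1a level by ELISA, compared bidirectionally with DMSO as baseline. Cells: human keratinocytes co-cultured with foreskin fibroblasts, harvested 24 h post-dose.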

[10] = read-out: TIMP metallopeptidase inhibitor 2 (TIMP2), TIMP2 (gene 7077); assay: BSK_KF3CT_TIMP2: BioMAP Diversity Plus: KF3CT Assay for TIMP metallopeptidase inhibitor 2 (TIMP2) Biomarker Activity (AID 2283071); details: primary human keratinocytes with fibroblasts; actives raise or lower the signal
Method in brief: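 Chemicals were dosed onto human skin primary co-cultures of keratinocytes and foreskin fibroblasts, and TIMP-2 was measured by ELISA after 24 hours. Activity in either direction was fitted relative to DMSO.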

[11] = read-out: Transforming growth factor beta 1 (TGFb1), TGFB1 (gene 7040); assay: BSK_KF3CT_TGFb1: BioMAP Diversity Plus: KF3CT Assay for Transforming growth factor beta 1 (TGFb1) Biomarker Activity (AID 2283072); details: primary human keratinocytes with fibroblasts; actives raise or lower the signal
Method in brief: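 KF3CT co-culture (keratinocytes + fibroblasts), 24 h exposure → TGF-b1 ELISA → bidirectional fit, DMSO = baseline. Parallel SRB total-protein staining (0.1% SRB, 10% TCA fixation, 560 nm) for cytotoxicity.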

[12] = read-out: C-C motif chemokine 2 (Homo sapiens) (UniProt P13500); assay: BSK_KF3CT_MCP1: BioMAP Diversity Plus: KF3CT Assay for Monocyte Chemoattractant Protein 1 (MCP1/CCL2) Biomarker Activity (AID 2283073); details: primary human keratinocytes with fibroblasts; actives raise or lower the signal
Method in brief: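 KF3CT skin co-culture (keratinocytes/foreskin fibroblasts), 24 h post-dose; MCP-1 by ELISA; gain/loss of signal fit bidirectionally vs DMSO baseline.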

[13] = read-out: Matrix Metallopeptidase 9 (MMP9), MMP9 (gene 4318); assay: BSK_KF3CT_MMP9: BioMAP Diversity Plus: KF3CT Assay for Matrix Metallopeptidase 9 (MMP9) Biomarker Activity (AID 2283074); details: primary human keratinocytes with fibroblasts; actives raise or lower the signal;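 on AC50: MMP9 protein level quantified by ELISA in the co-culture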
Method in brief: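 Values come from bidirectional fitting relative to DMSO of MMP-9 levels, which were measured by ELISA. Measurements were taken 24 h after chemical dosing of a keratinocyte and foreskin fibroblast co-culture.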

[14] = read-out: urokinase plasminogen activator (uPA), PLAU (gene 5328); assay: BSK_KF3CT_uPA: BioMAP Diversity Plus: KF3CT Assay for urokinase plasminogen activator (uPA) Biomarker Activity (AID 2283075); details: primary human keratinocytes with fibroblasts; actives raise or lower the signal
Method in brief: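 Values derive from bidirectional fitting against DMSO controls. Keratinocyte/foreskin fibroblast co-cultures received chemical; 24 h later uPA was detected by ELISA, with SRB total-protein staining in parallel wells for overt cytotoxicity.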

CD40, CD40 (gene 958) = assay: BSK_LPS_CD40: BioMAP Diversity Plus: LPS Assay for CD40 Biomarker Activity (AID 2283076); details: primary human HUVEC with PBMC; actives raise or lower the signal
Method in brief: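 ELISA readout of CD40 in HUVEC/PBMC co-culture (BSK_LPS system), 24 h post-dosing; bidirectional curve fit, DMSO baseline; parallel SRB total-protein staining for cytotoxicity.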

[15] = read-out: E-selectin (Homo sapiens) (UniProt P16581); assay: BSK_LPS_Eselectin: BioMAP Diversity Plus: LPS Assay for Eselectin Biomarker Activity (AID 2283077); details: primary human HUVEC with PBMC; actives raise or lower the signal
Method in brief: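 ELISA readout of E-selectin, 24 h post-dose, HUVEC + PBMC co-culture (LPS system). Gain or loss of signal vs DMSO baseline, bidirectional fit.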

[16] = read-out: Interleukin-8 (IL8), CXCL8 (gene 3576); assay: BSK_LPS_IL8: BioMAP Diversity Plus: LPS Assay for Interleukin-8 (IL8) Biomarker Activity (AID 2283078); details: primary human HUVEC with PBMC; actives raise or lower the signal
Method in brief: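 HUVEC + PBMC co-culture, LPS-activated; test chemicals dosed, IL-8 read by ELISA at 24 h. Bidirectional curve fit vs DMSO baseline (gain or loss of signal).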

[17] = BSK_LPS_SRB: Viability Assessment in the BioMAP Diversity Plus: LPS Assay (AID 2283079); details: primary human HUVEC with PBMC;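 further: total protein by sulforhodamine B absorbance as a cytotoxicity measure; measured one day after compound addition; fitted in both directions against DMSO so loss or gain of signal counts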
Method in brief: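 HUVEC + PBMC co-culture, LPS-stimulated; compound 24 h. 10% TCA fix, 0.1% SRB stain, A560. Bidirectional fit vs DMSO.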

[18] = read-out: Interleukin-1 alpha (IL1a), IL1A (gene 3552); assay: BSK_LPS_IL1a: BioMAP Diversity Plus: LPS Assay for Interleukin-1 alpha (IL1a) Biomarker Activity (AID 2283080); details: primary human HUVEC with PBMC; actives raise or lower the signal
Method in brief: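 HUVEC/PBMC co-culture, LPS system; 24 h after dosing; IL-1a by ELISA; gain or loss of signal fitted bidirectionally vs DMSO baseline.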

Measured: AC50

E-selectin (Homo sapiens), sequence (P16581 whole entry, looked up): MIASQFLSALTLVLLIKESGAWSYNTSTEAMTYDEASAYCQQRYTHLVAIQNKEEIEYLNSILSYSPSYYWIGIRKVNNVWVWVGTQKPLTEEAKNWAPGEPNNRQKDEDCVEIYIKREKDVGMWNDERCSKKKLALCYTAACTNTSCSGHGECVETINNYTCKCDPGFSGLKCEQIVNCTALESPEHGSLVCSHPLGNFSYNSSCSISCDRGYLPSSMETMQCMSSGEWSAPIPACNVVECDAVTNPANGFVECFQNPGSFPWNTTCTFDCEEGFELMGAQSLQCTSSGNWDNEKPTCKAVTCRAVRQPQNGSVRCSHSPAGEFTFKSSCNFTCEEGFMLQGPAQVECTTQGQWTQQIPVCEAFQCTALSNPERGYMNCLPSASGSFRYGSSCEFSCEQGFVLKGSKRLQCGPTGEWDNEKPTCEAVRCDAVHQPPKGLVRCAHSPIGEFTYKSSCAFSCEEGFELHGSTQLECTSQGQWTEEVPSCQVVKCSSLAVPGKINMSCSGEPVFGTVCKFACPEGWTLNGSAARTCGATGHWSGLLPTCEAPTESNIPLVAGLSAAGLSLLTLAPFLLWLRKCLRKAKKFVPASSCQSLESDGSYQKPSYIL

O=C(O)Cc1cc(I)c(Oc2cc(I)c(O)c(I)c2)c(I)c1
inactive: [1] | [15] | [17]
active: [2] 10.7 µM | [3] 8.58 µM | [4] 8.85 µM | [5] 8.1 µM | [6] 16.7 µM | [7] 4.59 µM | [8] 10.1 µM | [9] 18.7 µM | [10] 13.4 µM | [11] 8.34 µM | [12] 11 µM | [13] 8.62 µM | [14] 18.8 µM | CD40, CD40 (gene 958) 14.7 µM | [16] 20.5 µM | [18] 21.2 µM

CCN(CC)CCNc1ccc(CNC=O)c2sc3ccc(OC)cc3c(=O)c12
active: [1] 13.1 µM | [2] 34.2 µM | [3] 10.7 µM | [4] 32.4 µM | [5] 11 µM | [6] 31.6 µM | [7] 30.8 µM | [8] 26.4 µM | [9] 22.3 µM | [10] 25 µM | [11] 26.7 µM | [12] 36.6 µM | [13] 17.5 µM | [14] 25.8 µM | CD40, CD40 (gene 958) 35.4 µM | [15] 13.1 µM | [16] 11.2 µM | [17] 25.3 µM | [18] 11.8 µM

CCCCCCCCC(=O)O
inactive: all assays above

CCCCCCCCCCCCc1ccccc1S(=O)(=O)O
inactive: CD40, CD40 (gene 958) | [15] | [16] | [17] | [18]
active: [1] 11.9 µM | [2] 11.7 µM | [3] 7.55 µM | [4] 11.6 µM | [5] 6.87 µM | [6] 31.5 µM | [7] 13 µM | [8] 12.8 µM | [9] 29.9 µM | [10] 13.3 µM | [11] 12.4 µM | [12] 24.3 µM | [13] 12 µM | [14] 28 µM

CCCOc1sc(C(=O)N2CCC(c3cc(CN)ccc3F)CC2)c(C)c1Br
active: [1] 10.6 µM | [2] 9.21 µM | [3] 10.3 µM | [4] 9.91 µM | [5] 6.22 µM | [6] 10.6 µM | [7] 7.07 µM | [8] 5.28 µM | [9] 10.6 µM | [10] 9.6 µM | [11] 8.97 µM | [12] 9.27 µM | [13] 5.74 µM | [14] 10.2 µM | CD40, CD40 (gene 958) 7.91 µM | [15] 11.1 µM | [16] 13.6 µM | [17] 5.93 µM | [18] 8.61 µM

C=C(C)C(=O)OCCC(F)(F)C(F)(F)C(F)(F)C(F)(F)C(F)(F)C(F)(F)F
inactive: all assays above
